Measured values reported in PubChem BioAssay (NCATS).
Results filed as inconclusive are left out. The source made the active and inactive calls. The call rests on the fitted dose curve; in most records, active means well fitted cell-killing curve with a large enough effect; inconclusive means small, poorly fitted or top-dose-only effect, or effect the other way; inactive means no such curve, though single readings can be large or run the other way.

Assay: Quantitative High-Throughput drug screen in 47 multiple myeloma cell lines against the NCATS MIPE library collection: Karpas25_ECACC cell viability assay (AID 1918968; further: nearly all actives have a fitted effect of over 35% in size)
Settings: Karpas25 myeloma viability, CellTiter-Glo ATP, 48 h; series mostly up to 45.8 µM
From the text: PI: Beverly A. Mock Ph.D.
Laboratory of Cancer Biology and Genetics,
Center for Cancer Research, National Cancer Institute,
National Institute of Health, Bethesda, Maryland
Drug resistance and disease progression are common in multiple myeloma (MM) patients, underscoring the need for new therapeutic combinations. […] We hypothesized that effective combinations would reduce MYC expression and enhance p16 activity. […] These preclinical data identify potentially useful drug combinations for evaluation in drug-resistant MM and reveal potential mechanisms of combined drug sensitivity.
Described herein is the primary MIPE qHTS used to cherrypick compounds. Validated compounds were then further tested for potential synergistic activiy.
[1] Peat TJ, Gaikwad SM, Dubois W, Gyabaah-Kessie N, Zhang S, Gorjifard S, Phyo Z, Andres M, Hughitt VK, Simpson RM, Miller MA, Girvin AT, Taylor A, Williams D, D'Antonio N, Zhang Y, Rajagopalan A, Flietner E, Wilson K, Zhang X, Shinn P, Klumpp-Thomas C, McKnight C, Itkin Z, Chen L, Kazandijian D, Zhang J, Michalowski AM, Simmons JK, Keats J, Thomas CJ, Mock BA. Drug combinations identified by high-throughput screening promote cell cycle transition and upregulate Smad pathways in myeloma. Cancer Lett. 2023 Aug 1;568:216284. doi: 10.1016/j.canlet.2023.216284. Epub 2023 Jun 24. PMID: 37356470; PMCID: PMC10408729.
SEQUENCE No. (e.g., 1, 2, 3, etc.); […] (e.g., Cells, Incubation, Reagent, etc.); VALUE and DESCRIPTION.
1; Cells; 5 uL; white, solid bottom 1536-well Greiner assay plate.
2; Compounds; 23 nL; Kalypsis pin tool (Wako USA) equipped with a 1536-well pin head to transfer to the assay plates.
3; Incubation; 48 hours; 37C incubation.
4; Reagent;5uL; CellTiter Glo (Promega).
5; Detector; 425V; Luminescence; Viewlux PerkinElmer.
NOTES (numbers refer to Sequence numbers above)
1. The cell-based screening methods employed in this study were like those previously published. Briefly, the corresponding myeloma cell lines were screened in 1,536-well plates with 500 cells, 5-uL per well for inhibition of cell viability (assessed by measuring ATP levels with CellTiterGlo).
2. NCATS MIPE 4.0 library of approved and investigational drugs were added using the Kalypsis pin tool. Wells treated with DMSO only for 100% viability and media only wells for 0% viability were used as controls.
3. The assay plates were covered and incubated for 48 hours in a 37C, 5% CO2 incubator with controlled humidity.
4. After 48 hours, CellTilter-GloTM luminescent substrate mix (Promega) reagent was added to the assay plate and plates we incubated for 5 min at room temperature.
5. Signal was measured as median relative luminescence units on a ViewLux (PerkinElmer) multiplate reader.
[1] Heske CM, Davis MI, Baumgart JT, Wilson K, Gormally MV, Chen L, Zhang X, Ceribelli M, Duveau DY, Guha R, Ferrer M, Arnaldez FI, Ji J, Tran HL, Zhang Y, Mendoza A, Helman LJ, Thomas CJ. Matrix Screen Identifies Synergistic Combination of PARP Inhibitors and Nicotinamide Phosphoribosyltransferase (NAMPT) Inhibitors in Ewing Sarcoma. Clin Cancer Res. 2017 Dec 1;23(23):7301-7311. doi: 10.1158/1078-0432.CCR-17-1121. Epub 2017 Sep 12. PMID: 28899971; PMCID: PMC6636827.
Potency means the concentration at half of the fitted maximal effect.

Row | Structure (SMILES) | Potency
1 | O=C1CN2Cc3c(ccc(Cl)c3Cl)N=C2N1 | 26.4 µM (active)
2 | COc1c(C)c2c(c(O)c1CC=C(C)CCC(=O)O)C(=O)OC2 | 13.2 µM (active)
3 | CNC1CCC(N(Cc2cccc(-c3ccncc3)c2)C(=O)c2sc3ccccc3c2Cl)CC1 (stereo not given) | 9.35 µM (active)
4 | CN1CCC[C@H]1CCO[C@](C)(c1ccccc1)c1ccc(Cl)cc1 | 13.2 µM (active)
5 | C[C@H]1O[C@@H](n2cc(F)c(=O)[nH]c2=O)[C@H](O)[C@H]1O | 18.7 µM (active)
6 | N#CC(c1ccnc(NCCc2cccnc2)n1)c1nc2ccccc2s1 (stereo not given) | 7.43 µM (active)
7 | COc1ccc2c(c1)c(C1=C(c3c[nH]c4ccccc34)C(=O)NC1=O)cn2CCCN(C)C | 20.9 µM (active)
8 | COC1CCC(C(=O)c2ccc3nc4c(cc3c2)CCCO4)CC1 (stereo not given) | 18.7 µM (active)
9 | CCNC(=O)c1noc(-c2cc(C(C)C)c(O)cc2O)c1-c1ccc(CN2CCOCC2)cc1 | 0.0332 µM (active)
10 | O=C(Nc1cccc(Cl)c1)Nc1ncc(CCNc2ncnc3ccsc23)s1 | 18.7 µM (active)
11 | CN(C)CCN(Cc1ccc(Cl)cc1)c1ccccn1 | 11.8 µM (active)
12 | Cc1nc(NC(=O)N2CCC[C@@H]2C(N)=O)sc1-c1csc(C(C)(C)C)n1 | 5.9 µM (active)
13 | C=C1[C@H](n2cnc3c(=O)[nH]c(N)nc32)C[C@H](O)[C@H]1CO | 2.96 µM (active)
14 | CC(=O)O[C@]1(C(C)=O)CC[C@H]2[C@@H]3C=C(Cl)C4=CC(=O)[C@@H]5C[C@H]5[C@]4(C)[C@@H]3CC[C@@]21C | 9.35 µM (active)
15 | CCOC(=O)c1c(CSc2ccccc2)n(C)c2cc(Br)c(O)c(CN(C)C)c12 | 16.6 µM (active)
16 | O=[N+]([O-])c1ccc(Nc2ccccc2-c2ccccc2)c2nonc12 | 18.7 µM (active)
17 | CCC[C@H](N[C@@H](C)C(=O)N1[C@@H]2CCCC[C@H]2C[C@H]1C(=O)O)C(=O)OCC | inactive
18 | Cc1ccc(NC(=O)c2ccc(CN3CCN(C)CC3)cc2)cc1Nc1nc(-c2cccnc2)cs1 | 5.9 µM (active)
19 | CNC(=O)c1ccc2c(C(=Nc3cccc(CN(C)C)c3)c3ccccc3)c(O)[nH]c2c1 | 13.2 µM (active)
20 | C[C@@H]1O[C@@H](O[C@H]2CC[C@@]3(C)[C@H](CC[C@@H]4[C@H]3C[C@@H](O)[C@]3(C)[C@@H](C5=CC(=O)OC5)CC[C@]43O)C2)C[C@H](O)[C@@H]1O[C@H]1C[C@H](O)[C@H](O[C@H]2C[C@H](O)[C@@H](O)[C@@H](C)O2)[C@H](C)O1 (stereo in doubt) | 0.241 µM (active)

Row | Structure (SMILES) | Potency
21 | CNC(=O)[C@H](CC1=CN=C2C=CCC=C12)NC(=O)[C@@H](CC(=O)NO)CC(C)C | 6.62 µM (active)
22 | Cc1ccc(S(=O)(=O)OCC(=O)Nc2ccc(C(=O)O)c(O)c2)cc1 | 20.9 µM (active)
23 | CN[C@H]1[C@@H](O[C@@H]2[C@H](O[C@@H]3[C@@H](O)[C@@H](O)[C@@H](N=C(N)N)[C@@H](O)[C@@H]3N=C(N)N)O[C@H](C)[C@@]2(O)C=O)O[C@@H](CO)[C@@H](O)[C@H]1O | inactive
24 | Cc1cccc2c1CC[C@H](CN1CCC(c3c(Cl)cccc3Cl)CC1)C[C@@H]2O | 18.7 µM (active)
25 | O=C(CO)N1CCC(c2[nH]nc(-c3ccc(Cl)cc3)c2-c2ccncn2)CC1 | inactive
26 | CN(C)S(=O)(=O)c1ccc2c(c1)C(=Cc1cc3c([nH]1)CCCC3)C(=O)N2 | 16.6 µM (active)
27 | CN(C)CCOc1ccc(-c2nc(-c3ccc4c(c3)CCC4=NO)c(-c3ccncc3)[nH]2)cc1 | 14.8 µM (active)
28 | O=C1Nc2ccc(I)cc2C1=Cc1cc(Br)c(O)c(Br)c1 | 14.8 µM (active)
29 | CCCCC(C)(C)[C@H](O)C=C[C@H]1[C@H](O)CC(=O)[C@H]1CC=CCCCC(=O)O | 18.7 µM (active)
30 | O=c1[nH]c(=O)n([C@H]2C[C@@H](O)[C@@H](CO)O2)cc1I | inactive
31 | C[C@@H]1[C@H](C)CC[C@]2(C(=O)O)CC[C@]3(C)C(=CC[C@@H]4[C@@]5(C)CC[C@H](O)C(C)(C)[C@H]5CC[C@]43C)[C@@H]12 | inactive
32 | CCOC(=O)N1CCN([N+]([O-])=NOc2cc(ON=[N+]([O-])N3CCN(C(=O)OCC)CC3)c([N+](=O)[O-])cc2[N+](=O)[O-])CC1 | 2.64 µM (active)
33 | C=C1c2cccc(O)c2C(O)=C2C(=O)[C@@]3(O)C(O)=C(C(N)=O)C(=O)[C@@H](N(C)C)[C@@H]3[C@@H](O)[C@H]12 | 14.8 µM (active)
34 | CC(=O)OCC(=O)[C@@]1(O)CC[C@H]2[C@@H]3CCC4=CC(=O)C=C[C@]4(C)[C@@H]3[C@@H](O)C[C@@]21C | 0.526 µM (active)
35 | Clc1ccc(C2(c3ccc(-c4cn[nH]c4)cc3)CCNCC2)cc1 | 3.72 µM (active)
36 | CCCCC[C@H](O)C=C[C@H]1[C@H](O)CC(=O)[C@H]1CCCCCCC(=O)O | 23.5 µM (active)
37 | O=C(Nc1cccc(C(F)(F)F)c1)Nc1cc(S(=O)(=O)NC2CC2)ccc1-c1ccsc1 | 26.4 µM (active)
38 | OCCn1cc(-c2ccc3c(c2)CCC3=NO)c(-c2ccncc2)n1 | 23.5 µM (active)
39 | Cc1[nH]c(C=C2C(=O)Nc3ccc(S(=O)(=O)N(C)c4cccc(Cl)c4)cc32)c(C)c1C(=O)N1CCN(C)CC1 | 7.43 µM (active)
40 | CN(C)CC[C@H](CSc1ccccc1)Nc1ccc(S(=O)(=O)NC(=O)c2ccc(N3CCN(Cc4ccccc4-c4ccc(Cl)cc4)CC3)cc2)cc1[N+](=O)[O-] | 1.48 µM (active)
